Laboratory results taken from the supplement of paper PMC11732987, “Enantioselective OTUD7B fragment discovery through chemoproteomics screening and high-throughput optimisation” (Communications Chemistry, 2025).

What was measured:
Test in all cases: log2 ratio of Biotin-Ahx-Ub-VS probe labelling (fragment/DMSO); higher = less target engagement (more negative = stronger competition), active = hit call of the paper (q ≤ 0.05, log2 ratio ≤ -1)
Conditions in all cases: compound concentration: 200 uM; treatment time: 3 h
[1] = target: T1, USP19 (UniProt O94966)
T1 sequence (whole entry): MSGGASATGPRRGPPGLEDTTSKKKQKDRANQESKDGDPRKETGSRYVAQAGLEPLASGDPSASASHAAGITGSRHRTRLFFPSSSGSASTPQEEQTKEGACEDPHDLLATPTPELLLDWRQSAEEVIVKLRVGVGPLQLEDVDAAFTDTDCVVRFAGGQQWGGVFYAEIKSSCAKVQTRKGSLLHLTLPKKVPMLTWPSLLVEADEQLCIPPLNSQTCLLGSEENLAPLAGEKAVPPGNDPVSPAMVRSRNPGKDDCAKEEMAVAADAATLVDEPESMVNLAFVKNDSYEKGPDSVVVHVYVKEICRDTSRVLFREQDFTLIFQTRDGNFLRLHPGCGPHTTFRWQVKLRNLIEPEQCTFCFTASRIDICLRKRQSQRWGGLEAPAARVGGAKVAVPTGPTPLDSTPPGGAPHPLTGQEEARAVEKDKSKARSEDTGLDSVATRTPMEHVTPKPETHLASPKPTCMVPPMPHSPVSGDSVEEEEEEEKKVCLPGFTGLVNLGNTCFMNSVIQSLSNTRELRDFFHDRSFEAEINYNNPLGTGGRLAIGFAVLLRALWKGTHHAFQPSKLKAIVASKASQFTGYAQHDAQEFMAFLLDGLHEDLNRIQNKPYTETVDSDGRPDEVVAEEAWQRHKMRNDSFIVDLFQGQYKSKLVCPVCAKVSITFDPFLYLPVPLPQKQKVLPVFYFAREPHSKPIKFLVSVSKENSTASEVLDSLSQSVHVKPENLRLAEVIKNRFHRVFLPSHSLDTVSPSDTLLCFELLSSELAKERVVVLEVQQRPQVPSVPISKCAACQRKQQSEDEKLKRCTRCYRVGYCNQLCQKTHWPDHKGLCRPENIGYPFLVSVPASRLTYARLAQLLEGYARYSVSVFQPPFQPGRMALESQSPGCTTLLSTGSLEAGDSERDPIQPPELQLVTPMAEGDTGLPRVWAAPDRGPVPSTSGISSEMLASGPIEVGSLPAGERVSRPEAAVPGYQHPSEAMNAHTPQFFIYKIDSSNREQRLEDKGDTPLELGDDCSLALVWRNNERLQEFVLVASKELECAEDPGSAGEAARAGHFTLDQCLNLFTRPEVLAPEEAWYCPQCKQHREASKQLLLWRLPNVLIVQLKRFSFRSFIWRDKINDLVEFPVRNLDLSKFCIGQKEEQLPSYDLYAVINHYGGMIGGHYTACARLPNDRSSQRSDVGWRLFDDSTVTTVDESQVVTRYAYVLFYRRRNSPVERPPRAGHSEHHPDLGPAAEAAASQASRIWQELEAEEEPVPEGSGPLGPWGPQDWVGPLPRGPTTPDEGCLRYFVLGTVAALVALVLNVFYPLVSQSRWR
Procedure, shortened: (§1)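 The table lists average log2 ratios of fragment over vehicle, from an unpaired t-test on global-median-normalised Spectronaut label-free quantities. Proteins with ≥2 unique peptides were used. Samples were HEK293T lysate (495 µg) treated in triplicate with fragment at 200 µM or vehicle for 3 h, then with Biotin-Ahx-Ub-VS (0.5 µM final) for 1 h, with labelled DUBs NeutrAvidin-enriched and run by diaPASEF LC-MS/MS.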

[2] = target: T2, USP22 (UniProt Q9UPT9)
T2 sequence (whole entry): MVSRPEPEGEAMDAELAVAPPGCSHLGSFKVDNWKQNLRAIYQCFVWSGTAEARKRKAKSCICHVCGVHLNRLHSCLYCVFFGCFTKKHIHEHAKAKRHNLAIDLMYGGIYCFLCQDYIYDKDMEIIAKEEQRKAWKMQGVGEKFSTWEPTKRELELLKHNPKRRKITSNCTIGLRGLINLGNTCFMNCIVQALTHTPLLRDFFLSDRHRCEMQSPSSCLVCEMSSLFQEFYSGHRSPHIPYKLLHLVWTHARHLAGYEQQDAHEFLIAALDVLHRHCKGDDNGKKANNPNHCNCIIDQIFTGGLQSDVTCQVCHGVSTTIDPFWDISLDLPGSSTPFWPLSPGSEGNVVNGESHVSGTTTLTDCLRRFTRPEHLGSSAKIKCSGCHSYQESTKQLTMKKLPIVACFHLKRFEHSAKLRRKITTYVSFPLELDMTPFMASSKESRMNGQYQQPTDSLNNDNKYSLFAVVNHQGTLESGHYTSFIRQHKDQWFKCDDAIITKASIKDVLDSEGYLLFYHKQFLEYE
Procedure, shortened: as §1

[3] = target: USP24 (UniProt Q9UPU5)
Procedure, shortened: as §1

[4] = target: T3, USP25 (UniProt Q9UHP3)
T3 sequence (whole entry): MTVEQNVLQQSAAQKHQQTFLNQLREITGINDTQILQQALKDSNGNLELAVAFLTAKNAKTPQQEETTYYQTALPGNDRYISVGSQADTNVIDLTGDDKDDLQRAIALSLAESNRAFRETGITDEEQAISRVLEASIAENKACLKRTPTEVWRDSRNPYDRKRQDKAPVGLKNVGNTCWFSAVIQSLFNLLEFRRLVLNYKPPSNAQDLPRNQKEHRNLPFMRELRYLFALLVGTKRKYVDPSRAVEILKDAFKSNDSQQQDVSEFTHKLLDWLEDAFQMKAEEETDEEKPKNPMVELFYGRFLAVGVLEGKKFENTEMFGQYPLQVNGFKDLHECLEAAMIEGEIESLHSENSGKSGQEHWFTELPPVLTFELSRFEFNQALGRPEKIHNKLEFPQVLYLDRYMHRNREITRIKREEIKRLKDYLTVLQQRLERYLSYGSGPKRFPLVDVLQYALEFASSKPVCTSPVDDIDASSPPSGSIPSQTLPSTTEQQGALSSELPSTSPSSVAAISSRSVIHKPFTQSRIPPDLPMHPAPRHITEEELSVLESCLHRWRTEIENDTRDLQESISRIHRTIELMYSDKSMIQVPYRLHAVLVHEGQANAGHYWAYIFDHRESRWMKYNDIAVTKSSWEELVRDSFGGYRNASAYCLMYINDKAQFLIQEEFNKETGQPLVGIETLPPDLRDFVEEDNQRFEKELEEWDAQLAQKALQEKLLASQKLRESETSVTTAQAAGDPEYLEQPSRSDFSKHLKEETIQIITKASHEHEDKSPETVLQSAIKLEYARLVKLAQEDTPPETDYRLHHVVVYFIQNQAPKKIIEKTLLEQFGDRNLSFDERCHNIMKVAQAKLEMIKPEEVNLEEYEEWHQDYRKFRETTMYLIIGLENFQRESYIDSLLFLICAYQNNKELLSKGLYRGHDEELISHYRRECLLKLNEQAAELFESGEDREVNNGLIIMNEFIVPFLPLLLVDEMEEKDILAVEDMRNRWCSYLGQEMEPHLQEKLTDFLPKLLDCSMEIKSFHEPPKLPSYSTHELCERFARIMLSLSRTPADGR
Procedure, shortened: as §1

[5] = target: T4, USP28 (UniProt Q96RU2)
T4 sequence (whole entry): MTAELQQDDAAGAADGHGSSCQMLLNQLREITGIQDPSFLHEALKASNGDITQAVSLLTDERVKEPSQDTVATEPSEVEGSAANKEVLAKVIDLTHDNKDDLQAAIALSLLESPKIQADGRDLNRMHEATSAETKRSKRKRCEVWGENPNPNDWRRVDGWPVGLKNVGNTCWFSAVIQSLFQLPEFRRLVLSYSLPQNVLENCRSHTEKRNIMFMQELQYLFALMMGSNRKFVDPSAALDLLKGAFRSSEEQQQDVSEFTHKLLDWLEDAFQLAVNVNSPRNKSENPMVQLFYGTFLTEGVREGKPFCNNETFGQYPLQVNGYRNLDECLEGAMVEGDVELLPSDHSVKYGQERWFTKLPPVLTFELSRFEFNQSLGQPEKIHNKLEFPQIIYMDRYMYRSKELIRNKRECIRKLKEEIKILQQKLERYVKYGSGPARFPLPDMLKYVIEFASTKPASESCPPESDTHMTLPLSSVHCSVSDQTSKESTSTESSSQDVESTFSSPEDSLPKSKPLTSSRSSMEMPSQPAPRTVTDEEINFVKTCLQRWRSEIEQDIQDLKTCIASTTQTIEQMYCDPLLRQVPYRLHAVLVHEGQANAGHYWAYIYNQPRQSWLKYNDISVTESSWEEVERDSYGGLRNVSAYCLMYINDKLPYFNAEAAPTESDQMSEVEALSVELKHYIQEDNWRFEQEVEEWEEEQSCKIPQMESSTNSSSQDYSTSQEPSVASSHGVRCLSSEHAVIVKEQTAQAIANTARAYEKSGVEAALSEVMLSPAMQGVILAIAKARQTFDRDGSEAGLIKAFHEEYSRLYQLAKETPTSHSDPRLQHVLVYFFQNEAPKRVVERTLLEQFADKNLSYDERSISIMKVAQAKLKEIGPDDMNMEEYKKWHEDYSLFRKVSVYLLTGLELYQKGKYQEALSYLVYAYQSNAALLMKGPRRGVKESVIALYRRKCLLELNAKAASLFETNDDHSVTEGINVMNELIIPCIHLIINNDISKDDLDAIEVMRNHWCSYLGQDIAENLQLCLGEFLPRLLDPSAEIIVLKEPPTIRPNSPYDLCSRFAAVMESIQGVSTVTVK
Procedure, shortened: as §1

Measured: log2 ratio of Biotin-Ahx-Ub-VS probe labelling

USP24, sequence (Q9UPU5 whole entry): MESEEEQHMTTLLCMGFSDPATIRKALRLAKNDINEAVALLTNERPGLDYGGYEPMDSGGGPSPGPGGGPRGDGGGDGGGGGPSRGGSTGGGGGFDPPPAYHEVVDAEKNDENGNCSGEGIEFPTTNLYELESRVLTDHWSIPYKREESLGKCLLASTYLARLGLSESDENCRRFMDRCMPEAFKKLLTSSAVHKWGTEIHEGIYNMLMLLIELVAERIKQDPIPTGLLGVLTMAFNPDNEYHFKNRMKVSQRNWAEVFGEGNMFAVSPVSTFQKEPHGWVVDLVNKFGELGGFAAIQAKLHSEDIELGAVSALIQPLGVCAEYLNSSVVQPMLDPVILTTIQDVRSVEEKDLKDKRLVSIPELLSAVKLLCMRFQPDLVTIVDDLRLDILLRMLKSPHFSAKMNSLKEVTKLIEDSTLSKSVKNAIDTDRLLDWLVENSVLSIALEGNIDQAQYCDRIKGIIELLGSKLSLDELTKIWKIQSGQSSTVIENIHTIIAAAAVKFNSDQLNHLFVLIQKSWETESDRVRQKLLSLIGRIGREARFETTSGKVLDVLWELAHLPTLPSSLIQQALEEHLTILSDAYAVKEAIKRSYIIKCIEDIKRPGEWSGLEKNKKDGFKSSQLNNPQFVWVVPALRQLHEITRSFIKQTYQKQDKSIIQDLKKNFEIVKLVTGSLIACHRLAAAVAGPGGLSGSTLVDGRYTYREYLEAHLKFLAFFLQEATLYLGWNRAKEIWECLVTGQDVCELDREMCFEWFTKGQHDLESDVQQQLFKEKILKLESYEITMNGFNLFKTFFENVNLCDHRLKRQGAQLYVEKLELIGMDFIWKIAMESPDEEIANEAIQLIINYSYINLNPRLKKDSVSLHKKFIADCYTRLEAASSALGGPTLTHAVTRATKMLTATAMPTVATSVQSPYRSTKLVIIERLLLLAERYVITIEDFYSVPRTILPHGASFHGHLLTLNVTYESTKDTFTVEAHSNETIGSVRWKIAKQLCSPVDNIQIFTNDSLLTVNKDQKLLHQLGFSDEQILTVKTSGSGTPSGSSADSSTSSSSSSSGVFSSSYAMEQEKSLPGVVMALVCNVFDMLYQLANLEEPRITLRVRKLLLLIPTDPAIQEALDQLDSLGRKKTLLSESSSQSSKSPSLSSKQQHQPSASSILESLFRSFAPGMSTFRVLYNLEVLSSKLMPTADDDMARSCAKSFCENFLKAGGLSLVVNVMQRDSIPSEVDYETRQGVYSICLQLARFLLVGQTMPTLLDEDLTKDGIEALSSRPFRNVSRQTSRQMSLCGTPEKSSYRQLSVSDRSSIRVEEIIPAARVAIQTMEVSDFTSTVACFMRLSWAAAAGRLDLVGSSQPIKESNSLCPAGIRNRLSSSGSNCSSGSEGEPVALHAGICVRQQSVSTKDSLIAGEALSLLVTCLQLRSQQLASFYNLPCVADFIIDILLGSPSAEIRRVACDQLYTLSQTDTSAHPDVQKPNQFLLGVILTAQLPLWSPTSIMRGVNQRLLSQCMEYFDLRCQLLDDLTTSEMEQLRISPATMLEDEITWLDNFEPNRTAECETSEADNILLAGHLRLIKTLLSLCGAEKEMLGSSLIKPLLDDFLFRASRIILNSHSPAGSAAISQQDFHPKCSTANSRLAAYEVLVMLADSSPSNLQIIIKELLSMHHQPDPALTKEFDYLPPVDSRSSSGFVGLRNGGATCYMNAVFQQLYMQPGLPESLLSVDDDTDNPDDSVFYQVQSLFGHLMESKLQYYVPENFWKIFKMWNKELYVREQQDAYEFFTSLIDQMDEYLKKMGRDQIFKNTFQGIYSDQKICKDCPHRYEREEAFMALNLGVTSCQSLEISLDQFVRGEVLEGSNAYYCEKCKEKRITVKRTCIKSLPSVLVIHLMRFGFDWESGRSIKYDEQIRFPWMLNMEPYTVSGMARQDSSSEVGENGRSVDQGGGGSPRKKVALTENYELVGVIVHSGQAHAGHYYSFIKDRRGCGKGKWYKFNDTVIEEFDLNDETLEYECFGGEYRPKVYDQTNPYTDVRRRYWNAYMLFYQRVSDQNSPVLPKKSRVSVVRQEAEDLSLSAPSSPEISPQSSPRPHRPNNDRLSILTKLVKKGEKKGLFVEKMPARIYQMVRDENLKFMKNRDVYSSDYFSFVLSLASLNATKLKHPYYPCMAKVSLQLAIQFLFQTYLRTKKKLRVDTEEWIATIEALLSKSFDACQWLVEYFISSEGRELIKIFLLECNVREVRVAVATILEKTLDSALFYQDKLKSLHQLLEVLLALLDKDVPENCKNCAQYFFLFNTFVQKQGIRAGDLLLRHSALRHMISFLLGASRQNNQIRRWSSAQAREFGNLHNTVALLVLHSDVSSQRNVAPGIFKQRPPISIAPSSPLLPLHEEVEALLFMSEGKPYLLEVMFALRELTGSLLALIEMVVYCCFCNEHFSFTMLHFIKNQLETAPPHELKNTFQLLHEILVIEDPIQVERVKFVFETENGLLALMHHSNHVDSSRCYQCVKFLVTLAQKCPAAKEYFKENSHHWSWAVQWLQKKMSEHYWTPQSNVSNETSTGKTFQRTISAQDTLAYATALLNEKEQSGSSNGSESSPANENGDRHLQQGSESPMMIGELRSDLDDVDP

Cc1ncsc1CCNC(=O)CCl
inactive: [1] 0.249 | [2] 0.314 | [3] 0.197 | [4] -0.144 | [5] 0.0198
